Screens deposited in PubChem by Broad Institute.
Tgondii IFNg = T. gondii growth inhibition with IFN-gamma, primary screen, cell-based; AID 1259416, 2018; Toxoplasma gondii growth in IFN-gamma-treated host cells; stronger effect = lower value; hit rate 3.8% among 69,000; activity change, negative = inhibition, % (concentration not given with the values); in the data active = activity change below about -70%, passing the limit was not always enough;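 also: host cells are HeLa cells infected with Toxoplasma gondii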
Numbers without * were called inactive; i = inactive; ! = repeats disagree. The sample as a whole holds a higher share of hits than the screen did.

SMILES | Tgondii IFNg
Cc1c(CN2CCN(C3CCCC3)C(=O)C2)c(-c2ccccc2)nn1C | -57
CC1CN(C(=O)c2nc3c(n2C(C)C)CCN(Cc2ccccc2)C3)CC(C)O1 (centres undefined) | -49
Cc1[nH]c(=O)[nH]c(=O)c1-c1ccc(C(C)N2CCCC2)cc1 (centres undefined) | -1
COc1ccc(-c2nc(N3CCCC3)c3ccccc3n2)cc1 | -63
Cc1ccc(-c2nccs2)c(-n2cccn2)c1 | -6
Cc1ccc(Nc2nc(N)nc(CSc3nc4ccccc4s3)n2)cc1 | -64
CCNC(=O)[C@@H]1C[C@H](N)CN1C(=O)c1scc2c1CCCC2 | 90
Cc1ccc(-c2coc(-c3ccc(NS(=O)(=O)c4ccc(C(C)(C)C)cc4)cc3)n2)c(C)c1 | -38
COc1cc(Br)c(-c2cc3ccccc3oc2=O)cc1OC | -86*
Cc1sc2ncnc(NCc3ccco3)c2c1C | -3
O=C(NCc1cc(F)cc(F)c1)c1c(O)c2cccnc2n(-c2ccccc2)c1=O | -91*
Cc1cccc(-c2nc(C)c(CCNS(=O)(=O)c3ccc([N+](=O)[O-])cc3)s2)c1 | i
CCC1C=CCC(C(=O)O)C1C(=O)Nc1ccc(C(=O)N2CCOCC2)cc1 (centres undefined) | -10
Cc1ccsc1C(=O)N1CC[C@H]2[C@@H]1CCN2CC1CCOCC1 | -9
CN(C)C(=O)c1ccc2nnc3ncn(C4CCCC4)c3c2c1 | -3
O=C(C(Cc1ccccc1)n1cnnn1)N1CCc2cc(Cl)ccc21 (centres undefined) | 4
Cc1nc(OCC(=O)Nc2cc(Cl)ccc2C)c2ccccc2n1 | -8
Cc1ccc(-c2nc3c(s2)CN(C(=O)Nc2cccc(C)c2C)CC3)cc1 | 214
O=C(Cn1ncc2c(N3CCN(c4ccccn4)CC3)ncnc21)Nc1ccccc1Cl | 97
COc1cc(OC)cc(C(=O)Nc2ccc(-c3nc(-c4ccccc4)co3)cc2)c1 | -10
COc1ccc(S(=O)(=O)NCc2ccccc2-n2ccnc2)cc1NC(C)=O | -7
Cc1ccc(NC(=O)c2ccc3ccc(N4CCN(S(C)(=O)=O)CC4)n3c2)nc1 | -7
C#C[C@]1(OC(C)=O)CCC2C3CCC4=C/C(=N/O)CCC4C3CC[C@@]21CC (some centres undefined) | -78*
COc1ccc(-c2nc(CN3CCCC3c3ccccn3)c(C)o2)cc1 (centres undefined) | 7
CCc1cccc(NC(=O)c2nc(Nc3ccccc3)c3ccccc3n2)c1 | -72*
SMILES | Tgondii IFNg
CCCC(=O)Nc1ccc2c(c1)C(=O)N(C)C[C@@H](OC)[C@H](C)CN(C(=O)c1ccccn1)[C@H](C)CO2 | 4
COc1ccc2c(c1)CCC1C2CCC2(C)C(=O)CCC12 (centres undefined) | -14
COc1cccc(-n2c(=O)c(C(=O)NCc3ccccc3)c(O)c3cccnc32)c1 | 69
Cc1ccc(CN2CC[C@@H]3C[C@H](c4nc(C5CC5)cs4)O[C@H]3C2)o1 | 14
Cc1nc(-c2ccc(Cl)cc2)sc1CCNS(=O)(=O)c1ccccc1F | -72*
CN(C)CC1(O)CCCN(C(=O)CCc2nc3cccnc3n2C)C1 (centres undefined) | -2
O=C(NC1CCCCCCC1)C1CC(=O)N(CCc2c[nH]c3ccc(F)cc23)C1 (centres undefined) | 21
Cc1c[nH]c(CN2CCCCC2c2nc3ccc(F)cc3[nH]2)c(C)c1=O (centres undefined) | 12
Cc1cc(C)c2c(n1)sc1c(=O)oc(C)nc12 | 14
CC(C)NC(=O)[C@@H]1C[C@@H](N)CN1Cc1ccc(-c2cccc(Cl)c2)o1 | -40
CCN1c2cc(C)ccc2-n2cccc2C12CCN(C(=O)c1ccccc1OC)CC2 | -62
O=C(c1cccc(-n2cnnc2)c1)N1CCc2onc(-c3cccc(F)c3)c2C1 | -10
O=C1Cc2c([nH]c3ccc(Br)cc23)-c2ncccc2N1 | -7
CC(=O)C1C(=O)[C@@H]2[C@H]3c4c[nH]c5cccc(c45)C[C@H]3C(C)(C)N2C1=O (some centres undefined) | -81*!
CCn1cc(CN2CCC(N3CCCC(C(=O)N4CCCC4)C3)CC2)cn1 (centres undefined) | -1
COc1cccc(CNC(=O)C2=C(C)C(=O)OC23CCN(S(C)(=O)=O)CC3)c1 | 24
O=c1c(O)cccc2cc(O)c(O)c(O)c12 | 12
Cn1ccc2c(-c3cccc(O)c3)ccnc21 | -77*
CCCCc1cc(C)c2[nH]c(=O)cc(C)c2c1 | -88*
Cc1nc(-c2cc(S(=O)(=O)N3CCCCC3C)c(C)s2)sc1C (centres undefined) | -11
O=C(Cc1c(F)cccc1Cl)NC(=O)NCCc1c(F)cccc1Cl | -83*
